Drawing on PubChem BioAssay, this text covers z-score and composite z-score for 12 molecules.

The structures appear in SMILES notation. Active and inactive are the calls of the source.

A short description of experiment [1]: optical density shifts of acrAB sulA E. coli – strain DRC41, OD650, 48 h, E. coli filamentation inducer project, primary screen (AID 1152).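 Also: E. coli MC1000 strain DRC41 lacking acrAB efflux pump and sulA.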 The following applies: higher = more signal, called active from +8 up or from −8 down.
Experiment [2] can be described thus: probe aLefty1 binding on compound microarray – biochemical, small-molecule microarray, 635/667 nm fluorescence, primary screen (AID 1153).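 Also: score merges spot fluorescence with signal-to-noise ratio from the scanned slide images.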 The following applies: higher = more signal.
The nature of experiment [3]: plasmodial surface anion channel blockers, osmotic lysis – cell-based, P. falciparum Indochina, OD700, 1 h, primary screen (AID 1154). The following applies: P. falciparum Indochina infected RBC osmotic lysis, higher = more signal, called active from +8 up or from −8 down.
A short description of experiment [4]: plasmodial surface anion channel blockers, osmotic lysis – cell-based, P. falciparum Indochina, OD700, 2 h, primary screen (AID 1155).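 Also: lysis reports solute entry through the parasite surface anion channel PSAC.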 The following applies: P. falciparum Indochina infected erythrocytes, higher = more signal, called active from +8 up or from −8 down.
The nature of experiment [5]: changes in parasitized red cell lysis, either direction – P. falciparum Indochina, OD700, 3 h, PSAC antagonist project, primary screen (AID 1156). The following applies: P. falciparum-infected erythrocytes, osmotic lysis, higher = more signal, called active from +8 up or from −8 down.
The nature of experiment [6]: plasmodial surface anion channel blockers, osmotic lysis – cell-based, P. falciparum Indochina, OD700, 18 h, primary screen (AID 1157). Particulars: P. falciparum Indochina infected erythrocytes, osmotic lysis OD700, 18 h; higher = more signal, called active from +8 up or from −8 down.
Experiment [7] is described as follows: S6 kinase pathway phospho-S6 level changes – cell-based, A549, cytoblot, luminescence, serum-stimulated, primary screen (AID 1158).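 Also: serum-stimulated A549 lung adenocarcinoma cells; signal is phosphorylated S6 detected by cytoblot immunostaining with HRP secondary.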 The following applies: 5 h, higher = more signal.
Experiment [8] has as its target NADPH oxidase 2 (Homo sapiens) (UniProt P04839). In words: compounds shifting NOX2 Amplex Red fluorescence – cell-based, HEK293-NOX2, PMA-stimulated, NOX inhibitor project, primary screen (AID 1159). Also: test concentration not given here. Particulars: 45 min, higher = more signal, called active from +8 up or from −8 down.
Experiment [9] addresses NADPH oxidase 4 (Homo sapiens) (UniProt Q9NPH5). In words: compounds shifting NOX4 Amplex Red fluorescence – cell-based, HEK293-NOX4, tetracycline-induced, NOX inhibitor project, primary screen (AID 1160). The following applies: HEK293-NOX4, Amplex Red H2O2 fluorescence, 45 min; higher = more signal, called active from +8 up or from −8 down.
The target in experiment [10] is NADPH oxidase 5 (Homo sapiens) (UniProt Q96PH1). In words: compounds shifting NOX5 Amplex Red fluorescence – cell-based, HEK293-NOX5, NOX inhibitor project, primary screen (AID 1161). Particulars: HEK293-NOX5, ionomycin, 45 min, higher = more signal.
Chain of NADPH oxidase 5 (Homo sapiens) (Q96PH1 whole entry, looked up): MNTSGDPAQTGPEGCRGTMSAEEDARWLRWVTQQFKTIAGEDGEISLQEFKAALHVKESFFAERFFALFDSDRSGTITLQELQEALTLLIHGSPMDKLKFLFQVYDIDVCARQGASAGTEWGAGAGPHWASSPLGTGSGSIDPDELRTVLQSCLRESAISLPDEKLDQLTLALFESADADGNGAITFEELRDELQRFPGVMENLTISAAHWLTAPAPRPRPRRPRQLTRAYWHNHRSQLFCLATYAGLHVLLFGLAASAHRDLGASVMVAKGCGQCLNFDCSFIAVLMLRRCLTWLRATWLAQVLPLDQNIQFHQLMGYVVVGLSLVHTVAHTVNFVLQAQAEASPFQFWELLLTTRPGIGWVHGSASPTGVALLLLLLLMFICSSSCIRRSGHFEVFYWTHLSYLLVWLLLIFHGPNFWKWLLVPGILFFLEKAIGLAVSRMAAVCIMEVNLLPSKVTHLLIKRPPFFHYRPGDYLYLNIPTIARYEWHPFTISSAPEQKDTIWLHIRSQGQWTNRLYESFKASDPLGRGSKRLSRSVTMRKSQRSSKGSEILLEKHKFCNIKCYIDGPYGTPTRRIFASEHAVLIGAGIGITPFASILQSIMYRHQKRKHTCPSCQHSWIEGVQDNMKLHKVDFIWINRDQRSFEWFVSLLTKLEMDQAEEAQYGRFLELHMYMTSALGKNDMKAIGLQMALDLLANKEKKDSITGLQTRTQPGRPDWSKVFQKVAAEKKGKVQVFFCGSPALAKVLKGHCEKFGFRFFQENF

Chain of NADPH oxidase 4 (Homo sapiens) (Q9NPH5 whole entry, looked up): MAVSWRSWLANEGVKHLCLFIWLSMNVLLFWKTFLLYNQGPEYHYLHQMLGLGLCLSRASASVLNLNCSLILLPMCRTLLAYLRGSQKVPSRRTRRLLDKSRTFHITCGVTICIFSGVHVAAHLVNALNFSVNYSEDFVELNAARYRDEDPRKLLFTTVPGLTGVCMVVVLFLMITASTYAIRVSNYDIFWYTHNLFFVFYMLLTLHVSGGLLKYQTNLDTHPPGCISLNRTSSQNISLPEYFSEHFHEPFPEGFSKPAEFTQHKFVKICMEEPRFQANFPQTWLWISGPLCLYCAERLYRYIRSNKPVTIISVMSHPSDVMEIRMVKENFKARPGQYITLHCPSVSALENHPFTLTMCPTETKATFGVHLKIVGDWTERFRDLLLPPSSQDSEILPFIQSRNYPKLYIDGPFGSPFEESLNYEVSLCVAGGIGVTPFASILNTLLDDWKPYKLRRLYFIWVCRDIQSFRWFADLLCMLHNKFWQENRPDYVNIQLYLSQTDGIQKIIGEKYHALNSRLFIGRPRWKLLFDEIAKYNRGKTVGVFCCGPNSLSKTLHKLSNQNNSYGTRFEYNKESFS
Chain of NADPH oxidase 2 (Homo sapiens) (P04839 whole entry, looked up): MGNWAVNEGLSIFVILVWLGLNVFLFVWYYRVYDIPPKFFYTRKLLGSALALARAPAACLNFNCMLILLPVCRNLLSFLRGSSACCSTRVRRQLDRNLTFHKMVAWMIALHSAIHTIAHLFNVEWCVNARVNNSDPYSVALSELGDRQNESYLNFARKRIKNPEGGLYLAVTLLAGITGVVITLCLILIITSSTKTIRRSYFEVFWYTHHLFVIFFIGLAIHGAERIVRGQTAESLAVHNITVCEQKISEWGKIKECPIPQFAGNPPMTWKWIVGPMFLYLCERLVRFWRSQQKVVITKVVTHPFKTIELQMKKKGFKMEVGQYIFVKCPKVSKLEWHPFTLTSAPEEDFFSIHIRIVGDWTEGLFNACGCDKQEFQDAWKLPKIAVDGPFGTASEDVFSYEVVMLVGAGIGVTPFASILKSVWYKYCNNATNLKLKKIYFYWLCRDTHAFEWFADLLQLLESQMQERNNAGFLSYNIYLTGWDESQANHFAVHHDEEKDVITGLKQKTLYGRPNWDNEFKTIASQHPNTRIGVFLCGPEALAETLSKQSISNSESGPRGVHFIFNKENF

Consider `COC(=O)[C@@]1(Cc2ccc(F)cc2)[C@H]2c3cc(C(=O)N4CCCC4)n(CCc4ccc(O)c(O)c4)c3C[C@H]2CN1C(=O)c1ccccc1`, for which the z-score is -1.04 (inactive) in [1]; 2.9 (inactive) in experiment [3]; 0.5 (inactive) in experiment [4]; 0.718 (inactive) in [5]; 0.936 (inactive) in experiment [6]; -0.243 in experiment [7]. Further, the z-score in [8] is -4.14 (inactive); in [9] it was -7.52 (inactive); in [10], -6.63. The composite z-score in experiment [2] turned out to be 1.09.

Turning to `O=c1n(-c2ccccc2)c(=O)n2n1CC(COc1ccccc1)=C([C@H](O)CCc1ccccc1)[C@@H]2CO`, the z-score in experiment [1] is 2.63 (inactive); in experiment [3] it was 16.8 (active); in experiment [4], 0.497 (inactive); in experiment [5] it was 0.076 (inactive); in [6], -1.51 (inactive); in experiment [7], 1.02. Moreover, the z-score in [8] is -0.878 (inactive); in [9], -0.265 (inactive); in experiment [10], -0.682. In experiment [2], this molecule displayed a composite z-score of -0.315.

On to `N#Cc1ccc(C(O)C2C=CC3C(=O)N(c4ccccc4)C(=O)C3N2Nc2ccccc2)cc1` (stereo not given), for which the z-score in [1] was 0.128 (inactive); in experiment [3], 5.39 (inactive); in [4], -0.173 (inactive); in [5] it was 1.18 (inactive); in experiment [6], -0.889 (inactive); in experiment [7] it was 1.64. The values for the z-score in experiment [8], in experiment [9] and in experiment [10] were -2.73 (inactive), -4.19 (inactive) and -3.02, respectively. Besides, the composite z-score in experiment [2] came out at 0.135.

In the case of `COc1ccccc1CN1C(=O)c2ccccc2[C@@]2(Cc3ccccc3N(CC(F)(F)F)C2=O)[C@@H]1c1ccc(CO)cc1`, the z-score in [1] is 0.254 (inactive); in [3], 0.252 (inactive); in experiment [4] it was 0.633 (inactive); in experiment [5] it was -1.9 (inactive); in experiment [6], 0.206 (inactive); in [7] it was -0.309. The z-score in experiment [8] is -0.802 (inactive); in [9], -0.565 (inactive); in [10] it was -0.154. The molecule also had a composite z-score in [2] of 0.0623.

As to `CCCCCCc1nc(C2CC2)cc2c1[Si](C(C)C)(C(C)C)OC2`, the z-score in experiment [1] was -0.611 (inactive); in experiment [3], 0.834 (inactive); in experiment [4] it was -0.225 (inactive); in experiment [5], 0.981 (inactive); in experiment [6], -1.13 (inactive); in experiment [7] it was 0.259. For the same molecule, the figures for the z-score in experiment [8], in experiment [9] and in [10] were -6.34 (inactive), -2.12 (inactive) and -4.98, respectively. The same molecule showed a composite z-score in experiment [2] of -0.0559.

As to `C=CCC(OC(C)=O)[C@@H]1[C@@H](N(Cc2ccc(-c3cccc(C(F)(F)F)c3)o2)C(=O)c2ccc(C)cc2)c2cc(OCCCO)ccc2N1C(=O)c1ccc2ccccc2c1` (stereo not given in full), the z-score was 1.86 (inactive) in [1]; 2.37 (inactive) in experiment [3]; -0.0931 (inactive) in experiment [4]; 0.0854 (inactive) in experiment [5]; -0.109 (inactive) in [6]; -0.494 in experiment [7]. The z-score in experiment [8] was -0.401 (inactive); in [9], 0.713 (inactive); in experiment [10], 1.79. In addition, the composite z-score in experiment [2] is -0.147.

`N#Cc1ccc(NN2C(C(O)c3ccc(F)cc3)C=CC3C(=O)N(c4ccccc4)C(=O)C32)cc1` (stereo not given): the z-score in experiment [1] is -0.922 (inactive); in experiment [3], 8.09 (active); in experiment [4] it was 1.4 (inactive); in experiment [5], 1.36 (inactive); in experiment [6] it was 1.29 (inactive); in experiment [7], -0.491. Also, the figures for the z-score in [8], in [9] and in experiment [10] were -1.33 (inactive), -4.55 (inactive) and -2.9, respectively. Further, the composite z-score in [2] amounted to 1.03.

Turning to `CCOC(=O)C[C@H]1[C@H](OC(=O)c2cc3ccccc3oc2=O)[C@@H](NC(=O)Cc2ccc(OC)cc2)c2cc(OCCCO)ccc2N1C(=O)c1ccc2ccccc2n1`, the z-score in experiment [1] was 0.96 (inactive); in experiment [3] it was 9.52 (active); in experiment [4] it was 0.85 (inactive); in experiment [5], 0.785 (inactive); in experiment [6], 0.305 (inactive); in [7], 0.336. For the same molecule, the z-score in experiment [8] is 1.71 (inactive); in [9] it was 1.34 (inactive); in experiment [10], 1.53. In experiment [2], this molecule registered a composite z-score of -0.0046.

For `COC(=O)C(CC#Cc1ccc2c(c1)[C@]1(C(=O)N2)[C@H](c2ccccc2OCCO)N2[C@H](c3ccccc3)[C@H](c3ccccc3)OC(=O)[C@H]2[C@@H]1C(=O)NC[C@H](O)c1ccccc1)C(=O)OC`, the z-score was 0.345 (inactive) in [1]; 2.45 (inactive) in [3]; 1.18 (inactive) in [4]; 0.984 (inactive) in [5]; 0.957 (inactive) in experiment [6]; 1.54 in experiment [7]. The figures for the z-score in experiment [8], in experiment [9] and in experiment [10] were 1.63 (inactive), 1.03 (inactive) and 1.34, respectively. This molecule gave a composite z-score in experiment [2] of 0.964.

As to `C=CCN1C(=O)[C@@]2(O[C@@H](CCn3cc([C@H](O)c4ccccc4)nn3)[C@H]([Si](C)(C)c3ccc(OC)cc3)[C@H]2C)c2cc(N3CCC3=O)ccc21`, the z-score was 0.359 (inactive) in experiment [1]; 14.4 (active) in experiment [3]; 1.98 (inactive) in experiment [4]; 0.292 (inactive) in [5]; 1.01 (inactive) in experiment [6]; -0.266 in experiment [7]. Besides, the z-score in [8] is 0.631 (inactive); in experiment [9], -0.498 (inactive); in experiment [10], 0.0158. In addition, the composite z-score in experiment [2] is -0.189.

On to `NCCCCCCNC(=O)[C@@H]1C[C@@H]2C(=O)N[C@@H](CCCCN)C(=O)N2[C@@H]1c1cccc(OCCO)c1`, for which the z-score was 0.68 (inactive) in experiment [1]; 3.51 (inactive) in experiment [3]; 0.289 (inactive) in experiment [4]; -0.147 (inactive) in experiment [5]; 0.472 (inactive) in experiment [6]; -0.447 in experiment [7]. Moreover, the z-score in [8] was 0.937 (inactive); in experiment [9] it was 1.02 (inactive); in [10], 1.01. Besides, the composite z-score in experiment [2] came to 0.784.

In the case of `CC1CC/C=C\[C@H]2OC34C=CCN(c5ccc(Cl)cc5)C(=O)[C@H]3N(CCCCCO)C(=O)[C@]4(C)C2C(=O)O1` (stereo not given in full), the z-score in experiment [1] is -0.351 (inactive); in [3], -0.585 (inactive); in experiment [4], 0.231 (inactive); in [5], -0.175 (inactive); in experiment [6], 0.0119 (inactive); in [7], -0.157. Also, the z-score in [8] is 0.57 (inactive); in experiment [9] it was -0.261 (inactive); in experiment [10] it was 1.05. Besides, the composite z-score in experiment [2] was -0.101.
